The source of these data is PubChem BioAssay (Tox21).

“And” between values parts separate entries of the source, which are not always exact repeats. Equal entries are not always repeated. Results filed as inconclusive are left out. The source holds several records for some structures; these can differ, active in one and inactive in another. The source made the active and inactive calls. The call rests on the fitted dose curve; in most records, active means well fitted curve in the direction sought with a large enough effect in the repeat runs; inconclusive means weak or mixed curves; inactive means no such curve, though single readings can be large; an effect the other way counts as inactive or inconclusive.

Assay [1] is described as follows: A CellTox Green Cytotoxicity Assay to monitor cytotoxicity in HEK293 cells - 40 hour (AID 1224871). Further: nearly all actives have a fitted effect of over 45% in size. Further: potency means the concentration at half of the fitted maximal effect. The procedure, abridged:
(§1)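 Nonlytic real-time cytotoxicity: HEK293 + CellTox Green reagent plated, 5 h preincubation, pintool compound addition (23 nL in DMSO), 37 C for 40 h, fluorescence measured at successive time points.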

A short description of assay [2]: qHTS RealTime-Glo MT Cell Viability Assay in HEK293 cells - 16 hour (AID 1224872). Further: top concentration of the series differs between compounds; nearly all actives have a fitted effect of over 50% in size. The gist of the method:
(§2)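 Quantitative high-throughput screen of the Tox21 10K library in HEK293: cells and RealTime-Glo reagents plated together, compound added at 5 h, luminescence monitored through 40 h at 37 C.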
On the technique in general: Quantitative high-throughput screening tests each substance at several concentrations.

Assay [3] is described as follows: qHTS RealTime-Glo MT Cell Viability Assay in HepG2 cells - 8 hour (AID 1224873). Further: nearly all actives have a fitted effect of over 55% in size. The gist of the method:
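HepG2 cells (600/well) mixed with RealTime-Glo MT reagent, settled 5 h at 37 C/5% CO2 before compound addition. Nonlytic NanoLuc luminescence from viable-cell prosubstrate reduction read repeatedly during 40 h treatment at 37 C.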

Assay [4] can be described thus: qHTS RealTime-Glo MT Cell Viability Assay in HEK293 cells - 40 hour (AID 1224874). Further: nearly all actives have a fitted effect of over 50% in size. The following applies: RealTime-Glo luminescence; max response: stronger effect = lower value. The gist of the method: (§3)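 Cells were seeded together with NanoLuc luciferase and a prosubstrate that viable cells reduce to a luciferase substrate. After a 5 h incubation at 37 C/5% CO2, compounds were added and luminescence was measured repeatedly during 40 h of treatment.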

Assay [5] is described as follows: A CellTox Green Cytotoxicity Assay to monitor cytotoxicity in HEK293 cells - 24 hour (AID 1224875). Further: series mostly up to about 77 µM; nearly all actives have a fitted effect of over 45% in size. The gist of the method: as §1
Assay [6] is described as follows: A CellTox Green Cytotoxicity Assay to monitor cytotoxicity in HepG2 cells - 16 hour (AID 1224876). Further: nearly all actives have a fitted effect of over 45% in size. Further: potency means the concentration at half of the fitted maximal effect. The procedure, abridged: (§4)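 Read-out is fluorescence of a cyanine dye excluded from live cells that stains DNA of dead HepG2 cells, with signal proportional to cytotoxicity. Plates were read at 0, 8, 16, 24, 32 and 40 h after compound addition.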
Assay [7] is described as follows: qHTS RealTime-Glo MT Cell Viability Assay in HepG2 cells - 32 hour (AID 1224877). Further: nearly all actives have a fitted effect of over 55% in size. The gist of the method: (§5)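 Compound treatment began 5 h after plating HepG2 cells (600/well) with NanoLuc luciferase and prosubstrate. Plates stayed at 37 C for 40 h; luminescence was captured at six time points, 0 h through 40 h.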
Assay [8] is described as follows: A CellTox Green Cytotoxicity Assay to monitor cytotoxicity in HepG2 cells - 24 hour (AID 1224878). Further: nearly all actives have a fitted effect of over 45% in size. Further: potency means the concentration at half of the fitted maximal effect. The gist of the method:
as §4

Assay [9] is described as follows: A CellTox Green Cytotoxicity Assay to monitor cytotoxicity in HepG2 cells - 40 hour (AID 1224879). Further: nearly all actives have a fitted effect of over 40% in size. Further: potency means the concentration at half of the fitted maximal effect. The procedure, abridged: as §4
Assay [10] can be described thus: qHTS RealTime-Glo MT Cell Viability Assay in HEK293 cells - 0 hour (AID 1224880). The procedure, abridged:
as §3

A short description of assay [11]: A CellTox Green Cytotoxicity Assay to monitor cytotoxicity in HEK293 cells - 32 hour (AID 1224881). Further: nearly all actives have a fitted effect of over 40% in size. Further: potency means the concentration at half of the fitted maximal effect. The gist of the method: as §1
Assay [12] in a line: A CellTox Green Cytotoxicity Assay to monitor cytotoxicity in HepG2 cells - 0 hour (AID 1224882). Further: nearly all actives have a fitted effect of over 35% in size. The gist of the method:
as §4

Assay [13] in a line: A CellTox Green Cytotoxicity Assay to monitor cytotoxicity in HepG2 cells - 32 hour (AID 1224883). Further: nearly all actives have a fitted effect of over 50% in size. Further: potency means the concentration at half of the fitted maximal effect. The gist of the method: as §4
The nature of assay [14]: A CellTox Green Cytotoxicity Assay to monitor cytotoxicity in HEK293 cells - 8 hour (AID 1224884). Further: nearly all actives have a fitted effect of over 35% in size. The procedure, abridged: as §1
A short description of assay [15]: qHTS RealTime-Glo MT Cell Viability Assay in HepG2 cells - 16 hour (AID 1224885). Further: nearly all actives have a fitted effect of over 50% in size. The procedure, abridged:
as §5

Assay [16] in a line: qHTS RealTime-Glo MT Cell Viability Assay in HEK293 cells - 24 hour (AID 1224886). The procedure, abridged:
as §2

Assay [17] is described as follows: qHTS RealTime-Glo MT Cell Viability Assay in HEK293 cells - 8 hour (AID 1224887). The gist of the method:
as §3

Assay [18] can be described thus: A CellTox Green Cytotoxicity Assay to monitor cytotoxicity in HEK293 cells - 16 hour (AID 1224888). Further: nearly all actives have a fitted effect of over 35% in size. The gist of the method:
as §1

Assay [19] in a line: qHTS RealTime-Glo MT Cell Viability Assay in HepG2 cells - 0 hour (AID 1224889). Further: nearly all actives have a fitted effect of over 50% in size. The procedure, abridged: as §5
Assay [20] is described as follows: A CellTox Green Cytotoxicity Assay to monitor cytotoxicity in HepG2 cells - 8 hour (AID 1224890). Further: nearly all actives have a fitted effect of over 45% in size. Further: potency means the concentration at half of the fitted maximal effect. The gist of the method:
as §4
On the % scale 0 is the no-effect control and ±100 the full control effect.

With `CO[Si](CCCNCCN)(OC)OC`, the Potency entry in assay [1], in assay [2], in [3], in assay [5], in [7] and in assay [10] was “inactive” throughout. Also, the Potency result in assay [11], in assay [12], in [14], in assay [15], in assay [16] and in assay [17] was “inactive” throughout. The Potency result in assay [18] and in [19] was “inactive” each time. Besides, in [4], the max response was 4.43% (inactive) and -18.7% (inactive). Besides, the Potency entry in assay [6] is “inactive and 49 µM (active)”; in [8], “inactive and 49 µM (active)”; in [9] it was “inactive and 49 µM (active)”; in [13], “inactive and 49 µM (active)”; in [20], “inactive and 49 µM (active)”.
Consider `Brc1ccc(Oc2ccc(Br)cc2)cc1`, for which the Potency entry in assay [1], in assay [2], in assay [3], in [5], in assay [6] and in assay [7] was “inactive” each time. Also, the Potency result in assay [8], in assay [9], in assay [10], in assay [11], in assay [12] and in assay [13] was “inactive” throughout. Moreover, the Potency result in [14], in [15], in assay [16], in [17], in assay [18] and in [19] was “inactive” in each case. The Potency entry in assay [20] was “inactive”. Besides, in assay [4], the max response is -1.97% (inactive) and -5.7% (inactive).
In the case of `CC(=O)c1nccs1`, the Potency entry in assay [1], in assay [2], in [3], in [5], in assay [6] and in [7] was “inactive” in each case. For the same molecule, the Potency result in [8], in [9], in assay [10], in [11], in [12] and in assay [13] was “inactive” in each case. The Potency entry in assay [14], in assay [15], in assay [16], in [17], in [18] and in assay [19] was “inactive” in each case. In addition, the Potency entry in assay [20] was “inactive”. In addition, the max response in assay [4] is 1.39% (inactive) and 3.29% (inactive).
With `CC(C=O)Cc1ccc(C(C)(C)C)cc1` (stereo not drawn), the Potency entry in assay [1], in [2], in assay [3], in assay [5], in assay [6] and in assay [7] was “inactive” throughout. Moreover, the Potency entry in assay [8], in assay [9], in assay [10], in [11], in assay [12] and in assay [13] was “inactive” throughout. Moreover, the Potency result in assay [14], in assay [15], in [16], in assay [17], in assay [18] and in assay [19] was “inactive” throughout. Moreover, the Potency entry in [20] is “inactive”. For the same molecule, the max response in assay [4] was 0.145% (inactive) and -7.53% (inactive).
As for `O=C1C(N(CO)C(=O)NCO)N(CO)C(=O)N1CO` (stereo not drawn), the Potency result in assay [1], in assay [2], in assay [3], in assay [5], in assay [6] and in assay [7] was “inactive” throughout. In addition, the Potency entry in [8], in [9], in [10], in assay [11], in [12] and in assay [13] was “inactive” each time. Further, the Potency result in assay [14], in [15], in assay [16], in assay [17], in assay [18] and in assay [19] was “inactive” in each case. For the same molecule, in [20], the Potency entry is “inactive”. The max response in [4] was 0.683% (inactive) and 1.21% (inactive).
With `C=C1C[C@]23C[C@@]1(O)CC[C@H]2[C@@]12C=C[C@H](O)[C@@](C)(C(=O)O1)[C@H]2[C@@H]3C(=O)O`, the Potency result in [1], in assay [2], in assay [3], in [5], in assay [6] and in [7] was “inactive” in each case. For the same molecule, the Potency entry in [8], in [9], in [10], in assay [11], in assay [12] and in [13] was “inactive” in each case. For the same molecule, the Potency result in [14], in assay [15], in [16], in [17], in assay [18] and in [19] was “inactive” in each case. Moreover, in assay [20], the Potency result is “inactive”. Also, the max response in assay [4] was 3.96% (inactive) and 1.17% (inactive).
For `OCCOCCOCCOCCOCCO`, the Potency result in [1], in assay [2], in [3], in assay [5], in assay [6] and in [7] was “inactive” each time. Moreover, the Potency entry in [8], in [9], in assay [10], in [11], in [12] and in [13] was “inactive” in each case. The Potency entry in assay [14], in assay [15], in assay [16], in assay [17], in assay [19] and in assay [20] was “inactive” each time. Further, in assay [4], the max response is 2.45% (inactive) and 0.674% (inactive).
`CC1=CC(=O)CC(C)(C)C1`: the Potency in assay [1] is 25.3 µM (active) and inactive; in assay [9], 25.3 µM (active) and inactive; in [11] it was 40 µM (active) and inactive; in assay [13] it was 25.3 µM (active) and inactive. The Potency entry in assay [2], in [3], in assay [5], in assay [6], in [7] and in assay [8] was “inactive” in each case. Besides, the Potency result in assay [10], in [12], in assay [14], in [15], in assay [16] and in assay [17] was “inactive” each time. Also, the Potency entry in assay [19] and in assay [20] was “inactive” each time. Moreover, the max response in assay [4] was 9.76% (inactive).
Consider `O=C1O[C@H]([C@H](O)CO)C(O)=C1O`, for which the Potency result in [1], in [2], in [3], in assay [5], in assay [6] and in [7] was “inactive” in each case. Further, the Potency entry in [8], in assay [9], in assay [10], in assay [11], in assay [12] and in assay [13] was “inactive” each time. In addition, the Potency entry in [14], in [15], in [16], in assay [17], in [18] and in assay [19] was “inactive” in each case. Moreover, the Potency result in assay [20] was “inactive”. In assay [4], the max response was 0.913% (inactive) and 0.152% (inactive).
Consider `CCCCCCCCO`, for which the Potency entry in [1], in assay [2], in [3], in assay [5], in assay [6] and in [7] was “inactive” in each case. The Potency result in assay [8], in assay [9], in [10], in assay [11], in [12] and in assay [13] was “inactive” throughout. Further, the Potency entry in assay [14], in [15], in assay [16], in assay [17], in assay [18] and in assay [19] was “inactive” each time. In addition, the Potency result in [20] is “inactive”. Besides, the max response in assay [4] was 2.5% (inactive) and 9.18% (inactive).
Take `O=[N+]([O-])c1ccccc1C(F)(F)F`: the Potency result in assay [1], in [2], in [3], in assay [5], in [6] and in [7] was “inactive” in each case. For the same molecule, the Potency result in [8], in assay [9], in assay [10], in assay [11], in assay [12] and in [13] was “inactive” throughout. The Potency entry in assay [14], in assay [15], in assay [16], in assay [17], in [18] and in assay [19] was “inactive” throughout. The Potency entry in assay [20] is “inactive”. Besides, in [4], the max response was 3.79% (inactive) and 8.48% (inactive).
